{"source": "PubChem BioAssay (NCI)", "note": "This is part of a sample that, as a whole, favours compounds with a hit. Of some 83,000 tested, about 20% had one in any assay.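 Percent growth is the endpoint: 0 to 100 indicates growth inhibition (40 means 60% inhibition), 0 means no net growth, and negative values indicate cell death.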 A number with no mark means an inactive call. Calls of active or inactive are those of the source.", "data": [{"test_system": "OVCAR-8 ovarian", "assay": "NCI-60 one-dose screen, 48 h (100 = growth as untreated, 0 = no growth, -100 = all killed)", "settings": "10 µM unless noted", "procedure": "Growth inhibition of the OVCAR-8 human tumor cell line is measured as a screen for anti-cancer activity. Cells are grown in 96 well plates and exposed to the test compound for 48 hours. Compounds are tested at a single concentration, which is 10^-5 M for most compounds. The reported endpoint is percent growth (GI% or GIPRCNT), where numbers from 0 - 100% represent growth inhibition, and numbers from -100% - 0 represent cell death. For example, a value of 40 represents 60% growth inhibition. A value of 0 means no net growth occurred over the course of the experiment. A value of -40 indicates 40% of cells at the beginning of the experiment died by the end of the experiment. A value of -100 means all cells are dead at the end of the experiment.\nNCI-60 Human Tumor Cell Lines Screen was performed using the standard one-dose NCI protocol, which is described in more detail at https://dtp.cancer.gov/discovery_development/nci-60/default.htm.\nCompounds with GIPRCNT values below 10 were considered active. Activity score was based on GIPRCNT using the following formula: […]\nScore is 0 for GIPRCNT values of 100 or above, 50 for GIPRCNT values of 0, and 100 for GIPRCNT values of -100.", "values": [{"compound": "O=C1NN(C(=O)c2ccc(Cl)cc2)C(c2ccccc2)=N/C1=C\\c1cn(-c2ccccc2)nc1-c1ccccc1", "growth": "94.1%"}, {"compound": "CCCCN(CCCC)c1ccc(C(=N)c2ccc(N(CCCC)CCCC)cc2)cc1", "growth": "-82.1% (active)"}, {"compound": "CC(C)(C)n1cc(-c2ccnc(NCCCNS(=O)(=O)c3ccc(Cl)cc3)c2)c(-c2cccc(O)c2)n1", "growth": "6.22% (active)"}, {"compound": "COc1ccc(/C=N\\NC(=O)CN2CCN(c3cc4c(cc3F)c(=O)c(C(=O)N/N=C/c3ccc(OC)c(OC)c3)cn4C3CC3)CC2)cc1OC", "growth": "13.3%"}, {"compound": "Cc1nn(-c2ccc([N+](=O)[O-])cc2)c2ncnc(NCCc3ccccc3)c12", "growth": "98.4%"}, {"compound": "COc1ccc(C2C=C(c3ccc(OC)c(OC)c3)N=C3SC=C(C)N32)c(Br)c1", "note": "(stereo not given)", "growth": "99.2%"}, {"compound": "CCN1C(=O)N(CC)C2C1NN=c1s/c(=C\\c3cccnc3)c(=O)n12", "note": "(stereo not given)", "growth": "35.8%"}, {"compound": "CCCCN(CCCC)C(=O)CC", "growth": "112%"}, {"compound": "COc1ccc(C(=O)c2cc(OC)c3c(c2)OCO3)cc1O", "growth": "17.8%"}, {"compound": "CN1C(=O)N(C)C2C1NN=c1s/c(=C\\C=C\\c3ccccc3)c(=O)n12", "note": "(stereo not given)", "growth": "79.7%"}, {"compound": "COc1cc(-c2nc(N=Nc3c(O)[nH]c4ccc(Br)cc34)[nH]c(=O)c2C#N)cc(OC)c1OC", "growth": "93.5%"}, {"compound": "Cc1[nH]c2ccc(F)cc2c1CCNC(=O)C1CCN(C(=O)c2ccccc2)CC1", "growth": "93.3% [25 µM]"}, {"compound": "Brc1cccc(-c2cc(-c3ccc4nccnc4c3)[nH]n2)c1", "growth": "29.3% [25 µM]"}, {"compound": "O=C(Nc1cccc(-n2cc(-c3ccncc3)c(-c3ccc(Cl)c(O)c3)n2)c1)Nc1cc(C(F)(F)F)cc(C(F)(F)F)c1", "growth": "-12.2% (active)"}, {"compound": "N=C(N)c1ccc(-c2ccc(-c3ccc(-c4cccs4)s3)s2)cc1", "growth": "101%"}, {"compound": "Cc1ccc(-c2cc3nc(C(Cl)Cl)nc(-c4ccccc4C)n3n2)cc1", "growth": "90.5%"}, {"compound": "CCOC(=O)c1ccc(NC(=O)N2CC(C)OC(C)C2)cc1", "note": "(stereo not given)", "growth": "101%"}, {"compound": "Brc1cccc(-c2cc(-c3ccc4c(c3)OCCCO4)[nH]n2)c1", "growth": "69.3% [25 µM]"}, {"compound": "Cc1ccc(CSC(=N)N)cc1C", "growth": "109%"}, {"compound": "O=C(c1ccccc1)c1c(/C=C/c2ccccc2)c2ccccc2[nH]c1=O", "growth": "90.9%"}, {"compound": "C=C(C)[C@@H]1C[C@@H]2Cc3cc(F)ccc3N1O2", "growth": "97.1%"}, {"compound": "Nc1cc2c(cc1C(=O)c1cccc(F)c1)OCCO2", "growth": "91.1%"}, {"compound": "COC(=O)C(Sc1ccc(Cl)cc1)C1SC(=S)N(Cc2ccccc2)C1=O", "note": "(stereo not given)", "growth": "101%"}, {"compound": "CCOC(=O)CN1/C(=N/c2sc3c(c2C(=O)OCC)CCN(C(=O)OCC)C3)SC(=O)/C1=C\\C(=O)OC", "growth": "75.2%"}, {"compound": "O=C(/C=C\\c1cccc([N+](=O)[O-])c1)/C=C/c1cccc([N+](=O)[O-])c1", "growth": "80.7%"}, {"compound": "COc1ccc(-c2c(N)n[nH]c2-c2cc(OC)c(OC)c(OC)c2)cc1", "growth": "21.2%"}, {"compound": "C=C(C)[C@@H]1CC[C@]2(C(=O)O)CC[C@]3(C)[C@H](CC[C@@H]4[C@@]5(C)C[C@@H](CC#Cc6ccc(C(F)(F)F)cc6)[C@H](O)C(C)(C)[C@@H]5CC[C@]43C)[C@@H]12", "growth": "3.74% (active)"}, {"compound": "COC1=C(OC)C(=O)C(CCCCCCCCCC[P+](c2ccccc2)(c2ccccc2)c2ccccc2)=C(C)C1=O", "growth": "-48.3% (active)"}, {"compound": "C=C1CCC2C(C)(CO)C(O)CCC2(C)C1C/C=C1/C(=O)OCC1Oc1ccccc1C", "note": "(stereo not given)", "growth": "72.5%"}, {"compound": "O=[N+]([O-])c1cc(Cl)c2[nH]c3c(Cl)cc([N+](=O)[O-])cc3c2c1", "growth": "-2.33% (active)"}, {"compound": "COc1ccc(-c2c(N)n[nH]c2-c2cc(OC)c3c(c2)OCCO3)cc1", "growth": "83.5%"}, {"compound": "COc1ccc(Nc2ncccc2C(=O)NCc2cn(Cc3cccc(Oc4ccccc4)c3)nn2)c(OC)c1", "growth": "43.4%"}, {"compound": "CC(C)OC(=O)N1CCOCC1", "growth": "95.6%"}, {"compound": "COc1ccc(Nc2[nH]n3c(=O)cc(-c4ccccc4)nc3c2C(=O)Nc2ccc(C)cc2)c(OC)c1", "growth": "79.4%"}, {"compound": "O=C1Nc2ccc3c(c2/C1=C\\c1cc2c(cc1Br)OCO2)OCO3", "growth": "35%"}, {"compound": "COc1ccc(C(=O)N2NC(=O)/C(=C/c3cn(-c4ccccc4)nc3-c3ccccc3)N=C2c2ccccc2)cc1", "growth": "105%"}, {"compound": "COc1ccc(-c2cnoc2-c2ccc(OC)cc2O)cc1", "growth": "51.4%"}, {"compound": "COc1c2occc2c(OC)c2c(=O)c(-c3cc(-c4ccc(F)cc4)c(C#N)c(N)n3)c(C)oc12", "growth": "49.1%"}, {"compound": "N#Cc1c(Nc2ccccc2)nc2n(c1=O)-c1ccccc1Sc1ccccc1-2", "growth": "74.9%"}, {"compound": "COc1ccc(/C(C#N)=C/c2cc(OC)c(OC)c(OC)c2)cc1", "growth": "57.4%"}]}]}
